# Measurements as given in PubChem BioAssay (NCI).
# This is part of a sample that, as a whole, favours compounds with a hit. Of some 79,000 tested, about 15% had one in any assay. Values without a mark were called inactive. Activity calls are given as the source filed them. Rule as the data show it: active = growth inhibition above about 70%; inactive = the rest.
# How the values were obtained:
# [1] = NCI Yeast Anticancer Drug Screen. Data for the rad52 strain (AID 147);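 also: 0% = growth of vehicle-treated control cultures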; settings: S. cerevisiae rad52 mutant growth inhibition, hits give high values
# Outline: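 Measured: yeast growth inhibition. System: strain with a defined DNA damage repair alteration. Reference: vehicle-treated control cultures.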
# [2] = NCI Yeast Anticancer Drug Screen. Data for the wt1 strain (AID 149);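 also: 0% = growth of vehicle-treated wt1 cultures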; settings: S. cerevisiae wt1 strain (SPY 50644) growth inhibition, hits give high values
# Outline: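 Measured: growth of wt1 yeast under compound versus vehicle treatment, reported as inhibition.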
# [3] = NCI Yeast Anticancer Drug Screen. Data for the rad50EPP+ strain (AID 151);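 also: 0% = growth of vehicle-treated control cultures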; settings: S. cerevisiae rad50 mutant strain, hits give high values
# Outline: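 One strain with a rad50 alteration (rad50EPP+) was compound-treated, its growth then compared to that of vehicle controls.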
# [4] = NCI Yeast Anticancer Drug Screen. Data for the mgt1 strain (AID 153); settings: S. cerevisiae mgt1 mutant growth inhibition, hits give high values
# Outline: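 After exposure of the mgt1 yeast mutant to compound, growth was measured and reported as inhibition compared with vehicle controls.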
# [5] = NCI Yeast Anticancer Drug Screen. Data for the rad50 strain (AID 155);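 also: 0% = growth of vehicle-only cultures of the same strain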; settings: S. cerevisiae rad50 strain growth inhibition, hits give high values
# Outline: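 Growth of the mutant yeast was measured after compound exposure and referenced to vehicle-treated cultures.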
# [6] = NCI Yeast Anticancer Drug Screen. Data for the mec2-1 strain (AID 157); settings: S. cerevisiae mec2-1 strain, hits give high values
# Outline: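 Test agents were screened against the mec2-1 yeast strain, with defined DNA repair or cell cycle alteration. Growth was scored as inhibition against vehicle-only controls.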
# [7] = NCI Yeast Anticancer Drug Screen. Data for the rad14 strain (AID 159);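 also: 0% = growth of vehicle-treated control cultures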; settings: S. cerevisiae rad14 strain growth inhibition, hits give high values
# Outline: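 Here, inhibition of yeast growth was measured after compound exposure, using a strain with a genetic defect in DNA damage repair and vehicle-treated cultures as the reference.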
# [8] = NCI Yeast Anticancer Drug Screen. Data for the sgs1 mgt1 strain (AID 161);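 also: 0% = growth of cultures given vehicle only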; settings: S. cerevisiae sgs1 mgt1 strain, hits give high values
# Outline: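 Inhibition of yeast growth, normalised to vehicle-treated controls, is reported for a strain bearing genetic alterations in DNA damage repair.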
# [9] = NCI Yeast Anticancer Drug Screen. Data for the CLN2oe strain (AID 163);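 also: 0% = growth of vehicle-only control cultures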; settings: S. cerevisiae CLN2oe strain, hits give high values
# Outline: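 Here, growth inhibition in a cell-cycle-altered yeast strain after compound exposure was quantified against vehicle control growth.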
# [10] = NCI Yeast Anticancer Drug Screen. Data for the cln2 rad14 strain (AID 165);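 also: 0% = growth equal to vehicle treated cultures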; settings: S. cerevisiae cln2 rad14 strain, hits give high values
# Outline: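 Growth of compound-exposed yeast (cln2 rad14 genotype) measured and expressed as inhibition relative to vehicle.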
# [11] = NCI Yeast Anticancer Drug Screen. Data for the bub3 strain (AID 167); settings: S. cerevisiae bub3 mutant strain, hits give high values
# Outline: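 Whole-cell yeast assay. The mutant strain was incubated with compounds, and growth inhibition was determined by comparison with vehicle-treated cells.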
# [12] = NCI Yeast Anticancer Drug Screen. Data for the wt2 strain (AID 169);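 also: 0% = growth of vehicle-treated yeast cultures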; settings: S. cerevisiae wt2 strain growth inhibition, hits give high values
# Outline: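 Genetically defined yeast strains from a DNA-repair/cell-cycle panel were used. Compound-exposed yeast growth was measured, and the inhibition was calculated relative to vehicle treatment.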
# [13] = NCI Yeast Anticancer Drug Screen. Data for the mlh1 strain (AID 171);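 also: 0% = growth of vehicle-treated control cultures of the same strain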; settings: S. cerevisiae mlh1 strain growth inhibition, hits give high values
# Outline: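 Here the genetically defined yeast mutant is grown with each compound, and the extent to which its growth falls below that of vehicle-exposed cells is reported.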
# [14] = NCI Yeast Anticancer Drug Screen. Data for the sgs1 strain (AID 173);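 also: 0% = growth of vehicle-only control cultures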; settings: S. cerevisiae sgs1 mutant, hits give high values
# Outline: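 Relative growth inhibition, referenced to vehicle, was determined in a yeast strain with a defined alteration affecting DNA damage repair or cell cycle control after compound exposure.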
# [15] = NCI Yeast Anticancer Drug Screen. Data for the mlh1 rad18 strain (AID 175); settings: S. cerevisiae mlh1 rad18 strain growth inhibition, hits give high values
# Outline: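 In this whole-cell yeast screen, a strain with altered DNA damage repair is challenged with compound, and its growth is measured against matched vehicle-treated controls.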
# [16] = NCI Yeast Anticancer Drug Screen. Data for the rad18 strain (AID 177); settings: S. cerevisiae rad18 mutant growth inhibition, hits give high values
# Outline: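 Screen uses a yeast strain with a defined lesion in DNA damage repair; compound effect is read as loss of growth compared to untreated vehicle cultures.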
# [17] = at 5.0 µM (retest, dose inferred, filed as 0.5)
# [18] = at 50.0 µM (retest, dose inferred, filed as 5.0)
smiles,measurement,setting,value
O=S(=O)(c1ccccc1)N1CN2CN(C1)CN(S(=O)(=O)c1ccccc1)C2,growth inhibition,[1]; at 1.2 µM,-10%
same,growth inhibition,[1]; at 3.7 µM,-2%
same,growth inhibition,[1]; at 11.0 µM,-15%
same,growth inhibition,[1]; at 33.0 µM,-8%
same,growth inhibition,[1]; at 100.0 µM,-5%
same,growth inhibition,[2]; at 1.2 µM,-3%
same,growth inhibition,[2]; at 3.7 µM,14%
same,growth inhibition,[2]; at 11.0 µM,17%
same,growth inhibition,[2]; at 33.0 µM,11%
same,growth inhibition,[2]; at 100.0 µM,16%
same,growth inhibition,[3]; at 1.2 µM,-18%
same,growth inhibition,[3]; at 3.7 µM,-15%
same,growth inhibition,[3]; at 11.0 µM,-15%
same,growth inhibition,[3]; at 33.0 µM,-12%
same,growth inhibition,[3]; at 100.0 µM,-10%
same,growth inhibition,[4]; at 1.2 µM,0%
same,growth inhibition,[4]; at 3.7 µM,7%
same,growth inhibition,[4]; at 11.0 µM,5%
same,growth inhibition,[4]; at 33.0 µM,7%
same,growth inhibition,[4]; at 100.0 µM,6%
same,growth inhibition,[5]; at 1.2 µM,-4%
same,growth inhibition,[5]; at 3.7 µM,-7%
same,growth inhibition,[5]; [17],24%
same,growth inhibition,[5]; at 11.0 µM,-10%
same,growth inhibition,[5]; at 33.0 µM,-12%
same,growth inhibition,[5]; [18],38%
same,growth inhibition,[5]; at 50.0 µM,-11.5%
same,growth inhibition,[5]; at 100.0 µM,-11%
same,growth inhibition,[6]; at 1.2 µM,-2%
same,growth inhibition,[6]; at 3.7 µM,-6%
same,growth inhibition,[6]; [17],26%
same,growth inhibition,[6]; at 11.0 µM,-19%
same,growth inhibition,[6]; at 33.0 µM,0%
same,growth inhibition,[6]; [18],79% (active)
same,growth inhibition,[6]; at 50.0 µM,-28%
same,growth inhibition,[6]; at 100.0 µM,-10%
same,growth inhibition,[7]; at 1.2 µM,-16%
same,growth inhibition,[7]; at 3.7 µM,-16%
same,growth inhibition,[7]; at 11.0 µM,-30%
same,growth inhibition,[7]; at 33.0 µM,-24%
same,growth inhibition,[7]; at 100.0 µM,-26%
same,growth inhibition,[8]; [17],-11%
same,growth inhibition,[8]; [18],4%
same,growth inhibition,[8]; at 50.0 µM,-5.55%
same,growth inhibition,[9]; at 1.2 µM,1%
same,growth inhibition,[9]; at 3.7 µM,-4%
same,growth inhibition,[9]; at 11.0 µM,-6%
same,growth inhibition,[9]; at 33.0 µM,13%
same,growth inhibition,[9]; at 100.0 µM,-7%
same,growth inhibition,[10]; [17],44%
same,growth inhibition,[10]; [18],52%
same,growth inhibition,[10]; at 50.0 µM,-16.4%
same,growth inhibition,[11]; at 1.2 µM,-13%
same,growth inhibition,[11]; at 3.7 µM,-16%
same,growth inhibition,[11]; [17],25%
same,growth inhibition,[11]; at 11.0 µM,-25%
same,growth inhibition,[11]; at 33.0 µM,3%
same,growth inhibition,[11]; [18],31%
same,growth inhibition,[11]; at 50.0 µM,-29.2%
same,growth inhibition,[11]; at 100.0 µM,-21%
same,growth inhibition,[12]; at 1.2 µM,-9%
same,growth inhibition,[12]; at 3.7 µM,9%
same,growth inhibition,[12]; at 11.0 µM,-14%
same,growth inhibition,[12]; at 33.0 µM,-5%
same,growth inhibition,[12]; at 100.0 µM,5%
same,growth inhibition,[13]; at 1.2 µM,-16%
same,growth inhibition,[13]; at 3.7 µM,-18%
same,growth inhibition,[13]; at 11.0 µM,-23%
same,growth inhibition,[13]; at 33.0 µM,-18%
same,growth inhibition,[13]; at 100.0 µM,-21%
same,growth inhibition,[14]; at 1.2 µM,-21%
same,growth inhibition,[14]; at 3.7 µM,-19%
same,growth inhibition,[14]; at 11.0 µM,-23%
same,growth inhibition,[14]; at 33.0 µM,-24%
same,growth inhibition,[14]; at 100.0 µM,-19%
same,growth inhibition,[15]; [17],40%
same,growth inhibition,[15]; [18],30%
same,growth inhibition,[15]; at 50.0 µM,-3.75%
same,growth inhibition,[16]; at 1.2 µM,-18%
same,growth inhibition,[16]; at 3.7 µM,-14%
same,growth inhibition,[16]; at 11.0 µM,-19%
same,growth inhibition,[16]; at 33.0 µM,-27%
same,growth inhibition,[16]; at 100.0 µM,-36%
O=C1C2=C(c3ccccc31)C(c1ccccc1)N1C(=O)CSC1=N2 (stereo unspecified),growth inhibition,[1]; at 1.2 µM,12%
same,growth inhibition,[1]; at 3.7 µM,15%
same,growth inhibition,[1]; at 11.0 µM,25%
same,growth inhibition,[1]; at 33.0 µM,31%
same,growth inhibition,[1]; at 100.0 µM,73% (active)
same,growth inhibition,[2]; at 1.2 µM,10%
same,growth inhibition,[2]; at 3.7 µM,3%
same,growth inhibition,[2]; at 11.0 µM,15%
same,growth inhibition,[2]; at 33.0 µM,22%
same,growth inhibition,[2]; at 100.0 µM,54%
same,growth inhibition,[3]; at 1.2 µM,9%
same,growth inhibition,[3]; at 3.7 µM,2%
same,growth inhibition,[3]; at 11.0 µM,5%
same,growth inhibition,[3]; at 33.0 µM,33%
same,growth inhibition,[3]; at 100.0 µM,23%
same,growth inhibition,[4]; at 1.2 µM,-2%
same,growth inhibition,[4]; at 3.7 µM,1%
same,growth inhibition,[4]; at 11.0 µM,-7%
same,growth inhibition,[4]; at 33.0 µM,38%
same,growth inhibition,[4]; at 100.0 µM,81% (active)
same,growth inhibition,[5]; at 1.2 µM,-1%
same,growth inhibition,[5]; at 3.7 µM,2%
same,growth inhibition,[5]; [17],14%
same,growth inhibition,[5]; at 11.0 µM,12%
same,growth inhibition,[5]; at 33.0 µM,30%
same,growth inhibition,[5]; [18],44%
same,growth inhibition,[5]; at 50.0 µM,58.2%
same,growth inhibition,[5]; at 100.0 µM,74% (active)
same,growth inhibition,[6]; at 1.2 µM,5%
same,growth inhibition,[6]; at 3.7 µM,10%
same,growth inhibition,[6]; [17],-9%
same,growth inhibition,[6]; at 11.0 µM,10%
same,growth inhibition,[6]; at 33.0 µM,8%
same,growth inhibition,[6]; [18],16%
same,growth inhibition,[6]; at 50.0 µM,45%
same,growth inhibition,[6]; at 100.0 µM,73% (active)
same,growth inhibition,[7]; at 1.2 µM,-21%
same,growth inhibition,[7]; at 3.7 µM,-17%
same,growth inhibition,[7]; at 11.0 µM,-20%
same,growth inhibition,[7]; at 33.0 µM,6%
same,growth inhibition,[7]; at 100.0 µM,74% (active)
same,growth inhibition,[8]; [17],11%
same,growth inhibition,[8]; [18],44%
same,growth inhibition,[8]; at 50.0 µM,59.6%
same,growth inhibition,[9]; at 1.2 µM,14%
same,growth inhibition,[9]; at 3.7 µM,4%
same,growth inhibition,[9]; at 11.0 µM,9%
same,growth inhibition,[9]; at 33.0 µM,-3%
same,growth inhibition,[9]; at 100.0 µM,54%
same,growth inhibition,[10]; [17],-11%
same,growth inhibition,[10]; [18],26%
same,growth inhibition,[10]; at 50.0 µM,38.7%
same,growth inhibition,[11]; at 1.2 µM,-2%
same,growth inhibition,[11]; at 3.7 µM,17%
same,growth inhibition,[11]; [17],-31%
same,growth inhibition,[11]; at 11.0 µM,15%
same,growth inhibition,[11]; at 33.0 µM,79% (active)
same,growth inhibition,[11]; [18],92% (active)
same,growth inhibition,[11]; at 50.0 µM,87.2% (active)
same,growth inhibition,[11]; at 100.0 µM,92% (active)
same,growth inhibition,[12]; at 1.2 µM,2%
same,growth inhibition,[12]; at 3.7 µM,7%
same,growth inhibition,[12]; at 11.0 µM,28%
same,growth inhibition,[12]; at 33.0 µM,44%
same,growth inhibition,[12]; at 100.0 µM,82% (active)
same,growth inhibition,[13]; at 1.2 µM,3%
same,growth inhibition,[13]; at 3.7 µM,-8%
same,growth inhibition,[13]; at 11.0 µM,1%
same,growth inhibition,[13]; at 33.0 µM,32%
same,growth inhibition,[13]; at 100.0 µM,84% (active)
same,growth inhibition,[14]; at 1.2 µM,-8%
same,growth inhibition,[14]; at 3.7 µM,-14%
same,growth inhibition,[14]; at 11.0 µM,13%
same,growth inhibition,[14]; at 33.0 µM,41%
same,growth inhibition,[14]; at 100.0 µM,77% (active)
same,growth inhibition,[15]; [17],-27%
same,growth inhibition,[15]; [18],42%
same,growth inhibition,[15]; at 50.0 µM,51%
same,growth inhibition,[16]; at 1.2 µM,-1%
same,growth inhibition,[16]; at 3.7 µM,10%
same,growth inhibition,[16]; at 11.0 µM,14%
same,growth inhibition,[16]; at 33.0 µM,31%
same,growth inhibition,[16]; at 100.0 µM,72% (active)
